# Source: PubChem BioAssay AID686978 (National Center for Advancing Translational Sciences (NCATS), 2013)
# The campaign covered roughly 420,000 compounds. About 64,000 (15%) were called active. Inconclusive results (about 27%) are left out. Calls follow the shape of the dose curve; as a rule, active = well fitted inhibition curve with a large enough effect; inconclusive = small, poorly fitted or top-dose-only effect; inactive = flat fitted curve, though single readings scatter. These entries were drawn from the full list. Where a call stands in place of a potency, no number is given.
# Experiment: qHTS for Inhibitors of human tyrosyl-DNA phosphodiesterase 1 (TDP1): qHTS in cells in absence of CPT; also: nearly all actives have a fitted effect of over 55% in size
# Conditions: DT40 Tdp1-/- hTDP1 cells, no CPT, ATP luminescence, 48 h; activity change, negative = growth inhibition: at 46.2 µM (top of the series)
# How it was run: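 Growth of hTDP1-complemented DT40 Tdp1-knockout cells is measured by ATP luminescence after at least 48 hr compound exposure at 37 °C, with DMSO substituting for the 20 nM CPT used in the parallel screen.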
# Potency is read from the fitted curve at half-maximal effect.
row,SMILES,Potency
1,CC(C)N1C[C@@H](NCc2ccccc2O)C[C@H]1C(=O)N1CCN(c2cccc(C(F)(F)F)c2)CC1,18.4 µM (active)
2,CCCS(=O)(=O)c1c(Nc2ccccc2C)sc(C(=O)c2ccccc2)c1N,16.4 µM (active)
3,c1ccc(-n2ncc(-c3nn[nH]n3)n2)cc1,inactive
4,O=C(NNC(=O)c1ccc(Cl)cc1Cl)c1cccs1,inactive
5,CC1=NN(C(=O)c2ccccc2Br)C(O)(c2cccnc2)C1 (stereo unspecified),inactive
6,CCOC(=O)c1c(C)nn(-c2ncccc2NC(=O)CCC(=O)O)c1C,inactive
7,O=C1C=CC(=O)N1c1ccc(N2CCCCC2)cc1,1.16 µM (active)
8,COc1ccccc1CNC(=O)CNC(=O)c1cn(-c2ccccc2OC)c(=O)c2ccccc12,inactive
9,CCc1ccc(-c2nnn(Cc3nn[nH]n3)n2)cc1,inactive
10,Cn1ccnc1-c1nnn(-c2ccc(F)cc2)n1,inactive
11,COc1ccccc1CNc1cc(-c2ccccc2CN(C)C)ncn1,inactive
12,O=C(CN1C(=O)CCS(=O)(=O)c2ccccc21)NCc1ccc(F)cc1,inactive
13,Cc1cccc(-n2c(O)c(C=Nc3ccccc3N)c(=O)[nH]c2=O)c1,inactive
14,CCN(CC)CCNC(=O)C1c2ccccc2C(=O)N(C)C1c1cn(C)c2ccccc12 (stereo unspecified),inactive
15,Cc1ccc(S(=O)(=O)NCCc2nnc3ccc(SCc4cccnc4)nn23)cc1,inactive
16,COc1ccc(NC(=O)N(C)C[C@H]2Oc3ncc(C#C[C@@H](C)O)cc3C(=O)N([C@H](C)CO)C[C@H]2C)cc1,inactive
17,COCc1c(C(=O)OCc2c(C)noc2C)oc2ccccc12,inactive
18,CC(NC(=O)COC(=O)Cn1cc(C(F)(F)F)ccc1=O)c1ccccc1 (stereo unspecified),inactive
19,CCOC(=O)CSc1nccc(N(C)C)c1C#N,inactive
20,CCn1nccc1C(=O)Nc1ccc(Cl)c(Cl)c1,inactive
21,Oc1ccc(CN2CCN(c3ncccn3)CC2)cc1,inactive
22,C=CCc1ccccc1OCC(=O)N/N=C/c1ccccc1OCC,inactive
23,CC(=O)OC[C@@H]1CN(Cc2ccccc2)C[C@H](n2cnc3c(NCc4ccco4)ncnc32)O1,inactive
24,Cc1cccc(N2C(=O)SC(N(CC(=O)O)c3cccc(C)c3)C2=O)c1 (stereo unspecified),inactive
25,CCC(=O)NCc1cc(-c2nn(C)c(=O)c3ccccc23)ccc1OC,inactive
26,CC1CC(C)CN(S(=O)(=O)c2ccc(C(=O)NN3CCOCC3)cc2)C1 (stereo unspecified),inactive

row,SMILES,Potency
1,COc1ccc(CCNC(=O)/C(C#N)=C2\N=C(NC(=O)c3cccs3)c3ccccc32)cc1,10.3 µM (active)
2,FC(F)(F)c1ccc(-c2cccc3c2C2CC3CCN2Cc2ccccc2)cc1 (stereo unspecified),13 µM (active)
3,O=C(Nc1cccc2cccnc12)c1cccc2c(Br)cccc12,inactive
4,CCSc1nc2c(c(=O)[nH]1)C(c1cccnc1)C(C(=O)OC(C)C)=C(C)N2 (stereo unspecified),inactive
5,C/C(=N\NC(N)=S)c1ccncc1,inactive
6,CSc1ncnc2c1ncn2CC(=O)C1CCC2C3CCC4=CC(=O)CCC4(C)C3CCC12C (stereo unspecified),5.8 µM (active)
7,O=[N+]([O-])/C=C1\CCCCCN1,inactive
8,O=C(c1cccnc1)N1CCN(S(=O)(=O)c2cccs2)CC1,inactive
9,CCCC(=O)Nc1cccc(-c2cn3ccsc3n2)c1,inactive
10,COc1ccc(NC(=O)[C@H](NC(=O)[C@@H]2Cc3ccccc3CN2)c2ccccc2)cc1,inactive
11,CCOc1ccc(N(CC(=O)Nc2cccc(OC)c2)S(C)(=O)=O)cc1,inactive
12,Cc1ccc(F)cc1S(=O)(=O)Nc1cccc(C(=O)N2CCCC(C(N)=O)C2)c1 (stereo unspecified),inactive
13,CS(=O)(=O)c1ccc(-c2nnn(CC(=O)Nc3ccc4c(c3)OCCO4)n2)cc1,inactive
14,CCCCc1nc2ccccc2c(NC(=O)CN2CCN(C)CC2)c1CCC,inactive
15,Cc1cccc(N(CC(O)CN(C)C)S(=O)(=O)c2ccccc2)c1 (stereo unspecified),inactive
16,CCOC(=O)c1ccccc1C(=O)N1CCOCCOCCOCC1,inactive
17,COCCn1nnnc1C(c1cc2ccc(OC)cc2[nH]c1=O)N1CCc2ccccc2C1 (stereo unspecified),inactive
18,COc1ccc(CCN2C(=O)C3CC=C(C)CC3C2=O)cc1OC (stereo unspecified),inactive
19,CC1(c2ccc3ccccc3c2)NC(=O)N(CC(N)=O)C1=O (stereo unspecified),inactive
20,Cc1ccnc2nc(C(=O)Nc3nnc(-c4ccccc4)o3)nn12,inactive
21,CCOC(=O)[C@H]1[C@H]2COc3ccc(OC)cc3[C@@H]2N2C(=O)c3ccc(F)cc3NC(=O)[C@@]12C,inactive
22,CC(OC(=O)CNC(=O)c1ccco1)C(=O)Nc1ccc(Cl)cn1 (stereo unspecified),inactive
23,COc1ccc(N2CCN(C(=O)COC(=O)c3cccc(S(=O)(=O)Nc4ccccc4OC)c3)CC2)cc1,20.6 µM (active)
24,CCOC(=O)c1cn(CC(=O)Nc2ccc(C(C)C)cc2)nn1,inactive
25,CC(C)C(=O)NC(C)c1nnc2n1CCN(Cc1cccc3ncccc13)CC2 (stereo unspecified),inactive
26,CN1CCN(C(=O)c2cnn(-c3ccccc3)c2NC(=O)c2ccc([N+](=O)[O-])cc2)CC1,inactive

row,SMILES,Potency
1,COc1ccccc1NC(=O)/C=C/C(=O)O,inactive
2,Brc1ccc(-c2noc(-c3ccccc3)n2)o1,inactive
3,COc1ccccc1NC(=O)N1CCCC1C(=O)NCc1cccs1 (stereo unspecified),inactive
4,CC1CN(c2cc(=O)n(-c3cccc(Br)c3)c(=O)[nH]2)CC(C)O1 (stereo unspecified),inactive
5,Cc1ccc(C)c(S(=O)(=O)n2cnc3ccccc32)c1,inactive
6,C/C=C1\C2C=C(C)CC1(N)c1ccc(=O)[nH]c1C2 (stereo unspecified),inactive
7,O=C1/C(=C/c2coc3ccc(O)cc3c2=O)SC(=S)N1c1ccccc1,16.4 µM (active)
8,Cc1cccc(OCc2ccc(C(=O)Nc3ccc(F)cc3)cc2)c1,inactive
9,Cc1ccc(N(C(=O)CNC(=O)c2ccco2)C(C(=O)NC2CCCC2)c2ccncc2)cc1 (stereo unspecified),inactive
10,COc1ccc(NC(=O)CC2SC(N3CCCCC3)=NC2=O)cc1OC (stereo unspecified),inactive
11,CCC(CC)c1nnc(NC(=O)/C=C/c2ccco2)s1,inactive
12,Cc1cccc(NC(=S)N2CCCC(c3nc4ccccc4[nH]3)C2)c1 (stereo unspecified),inactive
13,O=C(Nc1ccc(-c2nc3cc(NC(=O)c4ccccc4Cl)ccc3o2)cc1)c1ccccc1Cl,2.91 µM (active)
14,CC(C)N(C(=O)CSc1nnc(NC2CC2)s1)c1ccccc1,inactive
15,O=c1nc(NO)ccn1C1CCCO1 (stereo unspecified),inactive
16,COc1cccc(CC2(CO)CCCN(Cc3nc(-c4cccs4)oc3C)C2)c1 (stereo unspecified),20.6 µM (active)
17,COc1ccc(-c2nc3scc(CCNS(=O)(=O)c4cc(F)ccc4OC)n3n2)cc1OC,20.6 µM (active)
18,N=C1C(c2nc3ccccc3[nH]2)=C(O)CN1NC(=O)c1c[nH]c2ccccc12,inactive
19,COc1ccc(CCNC(=S)N2CCN(S(=O)(=O)c3ccc(Cl)cc3)CC2)cc1,inactive
20,CC(C)(C)N1CC(c2nc3ccccc3n2Cc2ccc(F)cc2)CC1=O (stereo unspecified),inactive
21,CC1CC[C@@]23CCC4(C)[C@@]5(C)CCC6C(C)(C)C(O)CC[C@@]6(C)C5C=C[C@@]4(OC2=O)C3C1C (stereo partly specified),inactive
22,CC(C)Cn1c(=O)c2ccccc2n2c(-c3cccc(Cl)c3)nnc12,25.9 µM (active)
23,CC1(c2ccc3ccccc3c2)NC(=O)NC1=O (stereo unspecified),inactive
24,O=C(COc1ccccc1Cl)Nn1cnnc1,inactive
25,CC(C)CNC(=S)NNC(=O)c1ccccc1OC(F)F,inactive
26,Cc1[nH]n(C)c(=O)c1N=Nc1ccc(S(C)(=O)=O)cc1,inactive

row,SMILES,Potency
1,CC(C)c1ccc(S(=O)(=O)N2CCC3(CC2)OCCO3)cc1,inactive
2,C=CC1C(OC2OC(CO)C(O)C(O)C2O)OC=C(C(=O)OC)C1CC1CC(=O)CC(CC(=O)CCc2ccc(O)cc2)O1 (stereo unspecified),inactive
3,COc1ccccc1NC(=O)CSc1nnc(CNC(=O)c2ccccc2F)o1,inactive
4,CN(Cc1ccccc1)S(=O)(=O)c1nnc(NC(=O)c2ccccc2F)s1,inactive
5,CC(C)(O)C(=O)NN(C(=O)c1ccccc1)c1cccc(Br)c1,inactive
6,COC1C[C@@H](O[C@@H]2C(C)C(=O)OC(C)C(C)C(O)C(C)C(=O)[C@@]3(CO3)CC(C)C(OC3OC(C)CC(N(C)C)C3O)C2C)OC(C)[C@@H]1O (stereo partly specified),inactive
7,CNc1cc(-c2c(C)noc2C)ncn1,14.6 µM (active)
8,O=C(NCc1ccco1)/C(=C\c1cccc([N+](=O)[O-])c1)NC(=O)c1ccco1,inactive
9,CCN(CC)c1ccc(NC(=O)c2ccc(Cl)nc2)cc1,2.59 µM (active)
10,COCCn1c(=O)c(-c2cc(F)cc(F)c2)nc2cncnc21,inactive
11,CN(C(=O)COc1nnc(-c2cccs2)c(-c2cccs2)n1)c1ccccc1,18.4 µM (active)
12,Clc1ccc(CSc2nnc(/C=C/c3ccccc3)o2)c(Cl)c1,inactive
13,CN(C)CCOc1cccc(Br)c1,inactive
14,Cc1cccc(Nc2cc(C)nc(-n3nc(C)cc3C)n2)c1,3.26 µM (active)
15,CC(=O)c1cccc(NC(=O)N2CCCC2C(=O)NCCC(C)C)c1 (stereo unspecified),inactive
16,CC(C(=O)N1CCOCC1)N1c2cccc3cccc(c23)S1(=O)=O (stereo unspecified),inactive
17,Nc1nc(COC(=O)CCC(=O)c2ccc(Cl)cc2)nc(Nc2ccccc2)n1,inactive
18,CC(=O)C[C@@H]1OC[C@H](C)N1S(=O)(=O)c1ccc(C)cc1,inactive
19,Clc1ccc(C[n+]2cc(-c3ccc(Cl)cc3)n3c2CCC3)cc1,5.8 µM (active)
20,COc1cc(C(=O)Nc2nccs2)cc(OC)c1OC,inactive
21,O=C(Nc1ccc(S(=O)(=O)NCC2CCCO2)cc1)c1ccc(F)cc1 (stereo unspecified),16.4 µM (active)
22,Cc1nn(CC(=O)Nc2ccc(C#N)cc2)c(C)c1[N+](=O)[O-],inactive
23,CCOc1ccccc1Nc1ccc(C(=O)O)cc1[N+](=O)[O-],inactive
